PubChem BioAssay (NCATS)
Inconclusive results are not listed. A number with no mark means an inactive call. The source made the active and inactive calls. The call rests on the fitted dose curve; in most records, active means well fitted cell-killing curve with a large enough effect; inconclusive means small, poorly fitted or top-dose-only effect, or effect the other way; inactive means no such curve, though single readings can be large or run the other way. Numbered stars: 1 amine (or outer) side, 2 acyl side, 3 side chain; on linkers, the order of the positions; unused ones are H or OH. Bridge positions count the residues as written; N and C are the ends. Square brackets hold non-standard residues; d marks the D form. Peptide text beside a SMILES is read from it. I, II: the chains in the order shown. Actinocin(9to1) = Cc1c2oc3c(C)ccc(C(=O)[*:1])c3nc-2c(C(=O)[*:2])c(N)c1=O; NMeV = CN[CH](C(=O)O)C(C)C; Sar = CNCC(=O)O

Experiment: Quantitative highthroughput screen to assess conditional lethalithy of SEM cells grown in Human Plasma-Like Medium with dialyzed fetal bovine serum (HPLM+ds) (AID 1963882); further: nearly all actives have a fitted effect of over 35% in size
Conditions: SEM B-ALL cells in HPLM+ds, CellTiter-Glo viability, 48 h; series mostly up to 45.8 µM; viability: at the top concentration
From the text: Assay Provider: Jason Cantor Ph.D.
Department of Biochemistry
University of Wisconsin-Madison, Madison, WI, USA
Chemical screening studies have identified drug sensitivities across hundreds of cancer cell lines but most putative therapeutics fail to translate. Discovery and development of drug candidates in models that more accurately reflect nutrient levels in human blood is a major challenge. Here we performed high-throughput screens in conventional versus Human Plasma-Like Medium (HPLM) to identify compounds that were "missed" when screening using the artificial culture condition. Sets of conditional anticancer compounds spanned phases of clinical development and included non-oncology drugs were assessed. […] We also traced conditional phenotypes for several chemotherapeutics to availability of HPLM-specific metabolites and confirmed others for compounds whose reported targets are encoded by nonessential genes. Our findings establish generalizable strategies for exploiting conditional lethality in HPLM to reveal therapeutic candidates and mechanisms of action in cancer cells.
Described herein are the results of each viability screens against three cell lines: NOMO1 (an acute myeloid leukemia cell line); P12-Ichikawa (a T-cell acute lymphoblastic leukemia); and SEM (a B-cell ALL). Each assay was screened using 3 different cell culture media: homemade human plasma-Like medium with 10% dialyzed fetal bovine serum (HPLM+ds); RPMI1640 with 10% untreated FBS and 5mM glucose (RPMI+s); and RPMI1640 with 10% dialyzed fetal bovine serum and 5 mM glucose (RPMI+ds).
PROTOCOL TABLE (as described by Inglese J, Shamu CE and Guy RK. 2007)
SEQUENCE No. (e.g., 1, 2, 3, etc.); […] (e.g., Cells, Incubation, Reagent, etc.); VALUE and DESCRIPTION.
1; Cells; 5 uL; white, solid bottom 1536-well Greiner assay plate.
2; Compounds; 23 nL; Kalypsis pin tool (Wako USA) equipped with a 1536-well pin head to transfer to the assay plates.
3; Incubation; 48 hours; 37C incubation.
4; Reagent; 3 uL; CellTiter Glo (Promega).
5; Incubation; 5 min, room temperature
6; Detection; Luminescence, Viewlux PerkinElmer.
NOTES (numbers refer to Sequence numbers above)
1. Briefly, 5 ul of cell reagent was dispensed using a Multidrop Combi Dispenser. The NOMO1 and SEM cells were plated at 500 cells/well and the P12-Ichikawa line at 1000 cells/well.
2. After seeding the cells, 23 nL of MIPE 4.1 library compounds (in DMSO) were added to each plate using a Kalypsys 1536 Pintool dispenser. Bortezomib at final concentration of […] and DMSO were added to each plate as positive and negative controls respectively. For each screen, MIPE 4.1 compounds were added over an eleven-point concentration range […] in 3-fold dilutions.
3. Each plate was covered with a stainless steel gasketed lid to prevent evaporation and incubated for 48 hour at 37C, 95% relative humidity, and 5% CO2.
4-5. Three microliter CellTilter-GloTM luminescent substrate mix (Promega) reagent was added to the assay plate and incubated at room temperature for 5 min.
6. The luminescence signal was measured using a ViewLux (PerkinElmer) multiplate reader with a 2 second exposure time per plate. Data for each compound were normalized as percent viability such that measurements for DMSO and the empty well controls in each plate were defined as 100% and 0%, respectively.
Potency means the concentration at half of the fitted maximal effect.

| Compound | Potency | viability [%] |
| --- | --- | --- |
| Cn1cnc(-c2cc3nccc(Oc4ccc(NC(=S)NC(=O)Cc5ccccc5)cc4F)c3s2)c1 | 590 nM (active) | – |
| O=C(CN1C(=O)C2(CCCC2)NC[C@H]1c1cc(F)cc(F)c1)Nc1ccc2c(c1)C[C@@]1(C2)C(=O)Nc2ncccc21 | – | 79.5 |
| COc1ccc(C(=O)CC(=O)c2ccc(C(C)(C)C)cc2)cc1 | – | 85.5 |
| OC(CCN1CCCCC1)(c1ccccc1)C1CC2C=CC1C2 (stereo not given) | – | 110 |
| CO[C@H]1O[C@@H]2O[C@@]3(C)CC[C@@H]4[C@@H](C)CC[C@@H]([C@H]1C)[C@@]24OO3 | – | 83.3 |
| N#CC(=C(O)c1ccc(Cl)cc1Cl)c1nc2cc(Cl)ccc2c(=O)[nH]1 | – | 110 |
| O=c1cc(-c2ccccc2)oc2cc(O)cc(O)c12 | 16600 nM (active) | – |
| CN1CCC[C@H]1CCO[C@](C)(c1ccccc1)c1ccc(Cl)cc1 | – | 74.1 |
| CC(C)c1cnn2c(NCc3ccccc3)cc(N[C@@H](CO)[C@H](O)CO)nc12 | 743 nM (active) | – |
| Cn1nnc2c(C(N)=O)ncn2c1=O | 332 nM (active) | – |
| COc1nc(C)cnc1NS(=O)(=O)c1cccnc1-c1ccc(-c2nnco2)cc1 | – | 109 |
| COc1cc(C(=O)NS(=O)(=O)c2ccccc2C)ccc1Cc1cn(C)c2ccc(NC(=O)OC3CCCC3)cc12 | 20900 nM (active) | – |
| Cc1cc(Cl)ccc1OCCCC(=O)NO | 9350 nM (active) | – |
| CCOC(=O)C1=C(C)NC2=C(C(=O)CC(C)(C)C2)C1c1ccc(-c2ccccc2)cc1 (stereo not given) | 18700 nM (active) | – |
| O=c1[nH]nc(OCCCc2ccc(Cl)cc2)c(NCc2cccnc2)c1Br | 743 nM (active) | – |
| Cc1c2oc3c(C)ccc(C(=O)NC4C(=O)NC(C(C)C)C(=O)N5CCCC5C(=O)N(C)CC(=O)N(C)C(C(C)C)C(=O)OC4C)c3nc-2c(C(=O)NC2C(=O)NC(C(C)C)C(=O)N3CCCC3C(=O)N(C)CC(=O)N(C)C(C(C)C)C(=O)OC2C)c(N)c1=O (stereo not given) (I: TVP[Sar][NMeV] / II: TVP[Sar][NMeV]; ester I:1-I:C, II:1-II:C; linker I:N-II:N via Actinocin(9to1); configuration not given here) | – | 1.45 |
| CCOC(=O)[C@H](CCc1ccccc1)N[C@H]1CS[C@H](c2cccs2)CN(CC(=O)O)C1=O | – | 73.1 |
| CC(=Cc1ccccc1)C=C1SC(=S)N(CC(=O)O)C1=O | – | 105 |
| NC[C@H](O)c1ccc(O)c(O)c1 | – | 102 |
| CCCOc1ccc(C(=O)OCCN(CC)CC)cc1N | – | 83.9 |

| Compound | Potency | viability [%] |
| --- | --- | --- |
| CN(C)CC[C@H](CSc1ccccc1)Nc1ccc(S(=O)(=O)NC(=O)c2ccc(N3CCN(Cc4ccccc4-c4ccc(Cl)cc4)CC3)cc2)cc1[N+](=O)[O-] | 59 nM (active) | – |
| COc1ccc([C@@H]2CNC(=O)C2)cc1OC1CCCC1 | – | 89.9 |
| CN(C)CCOC(c1ccccc1)c1ccccc1 | – | 82.5 |
| COc1ccc([C@@H]2CC(=O)c3c(O)cc(O[C@@H]4O[C@H](CO[C@@H]5O[C@@H](C)[C@H](O)[C@@H](O)[C@@H]5O)[C@@H](O)[C@H](O)[C@@H]4O)cc3O2)cc1O | – | 110 |
| NC1(Cc2ccc(Cl)cc2)CCN(c2ncnc3[nH]ccc23)CC1 | 6620 nM (active) | – |
| O=C(O)CCCCCC(=O)NN=C1CCCC1 | – | 90 |
| C[C@](Cc1c[nH]c2ccccc12)(NC(=O)OC1C2CC3CC(C2)CC1C3)C(=O)NC[C@H](NC(=O)CCC(=O)O)c1ccccc1 (stereo not given in full) | – | 105 |
| Cn1cc(-c2ccc3nnc(C(F)(F)c4ccc5ncccc5c4)n3n2)cn1 | – | 92.9 |
| CC(C(=O)O)c1ccc2c(c1)CC(=O)c1ccccc1S2 (stereo not given) | – | 98 |
| CCN(CC)CCn1c(=O)c(Cc2ccc(OC)cc2)nc2ccccc21 | – | 94.6 |
| CNC(=O)c1ccc2cc(C3(O)CCn4cncc43)ccc2c1 (stereo not given) | – | 107 |
| COc1cc2nc(-c3ccc(N4CCN(C)CC4)cc3)nc(NCCN3CCOCC3)c2cc1OC | 166 nM (active) | – |
| Cc1cnc(NC(=O)C2=C(O)c3ccccc3S(=O)(=O)N2C)s1 | – | 116 |
| C[N+](C)([O-])CCNc1ccc(NCC[N+](C)(C)[O-])c2c1C(=O)c1c(O)ccc(O)c1C2=O | 1180 nM (active) | – |
| Cc1cnc(NC(=O)Nc2cc(Br)c(C)cc2OC[C@@H]2CNCCO2)cn1 | 526 nM (active) | – |
| O=C(O)C(=O)Nc1cccc(C2=NN=N[N]2)c1 | – | 101 |
| Cc1cc(CN2CCN(c3c(Br)cnc4nc(-c5ccc(N6CCN(C)CC6)cc5)[nH]c34)CC2)no1 | 935 nM (active) | – |
| Cc1c(C(=O)Nc2ccc(N3C[C@@H](C)O[C@@H](C)C3)nc2)cccc1-c1ccc(OC(F)(F)F)cc1 | 2960 nM (active) | – |
| COc1nc(N)nc2c1ncn2[C@@H]1O[C@H](CO)[C@@H](O)[C@@H]1O | – | 103 |
| Cc1c(-c2ccnn2C)cc(C(=O)NCc2ccc(S(C)(=O)=O)cn2)c(=O)n1-c1cccc(C(F)(F)F)c1 | – | 90.1 |
